Screening data (PubChem BioAssay)
Most compounds without a hit are left out; they make up all but 0.88% or so of the library.
APE1 inh – blocks human APE1 abasic DNA cleavage. P27695. recombinant APE1, TAMRA/BHQ-2 abasic DNA cleavage fluorescence. Potency, µM (titrated, usually from 65.8 µM), without a hit: top-dose activity change, negative = inhibition, most hits filed as inhibitors. 0.35% of 350,000 active. AID 2517;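 also: plate controls were vehicle for no effect and reference inhibitor for full effect; nearly all actives have a fitted effect of over 55% in size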
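Substrate: short duplex with […] THF abasic site, 5'-TAMRA and 3'-BHQ-2, 50 nM final. APE1 at 0.75 nM, preincubated 15 min RT with compound. Fluorescence increase from first to third read measured activity.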
ERG Ets-DNA blk – inhibitors of human ERG Ets domain-DNA interaction | Potency, µM (titrated, usually from 76.9 µM), for inactives: at the highest dose FP activity, negative = inhibition, hits mostly inhibitors | AID 624246 | 0.028% of 370,000 active | P11308 | fluorescence polarization, His-ERG Ets domain / labelled DNA; active = well fitted inhibition curve with a large enough effect in the polarisation, with a control signal flat; inconclusive = small, poorly fitted or top-dose-only effect, or effect the other way, or a change in a side signal; inactive = no such curve, though single readings can be large or run the other way; the % refers to the polarisation;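 also: polarization taken with two DNA probes labelled with fluorescein and Texas red; % of control where 0% means no effect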
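His-tagged ERG Ets domain (1 uM in the protein solution; 300mM KCl, 50mM Tris-HCl, 1mM EDTA, 1mM DTT, pH 7.5) received compound, then a probe mix of 5 nM fluorescein-DNA and 100nM Texas-615-DNA. Fluorescence polarization was read for both dyes.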
BLM inh-1 – Bloom syndrome helicase (human) inhibition; P54132; recombinant BLM DNA unwinding, fluorescence dequenching; Potency, µM (series often up to 56.1 µM), for the others: top-dose activity change, negative = inhibition, hits mostly inhibitors; 0.2% of 350,000 active; AID 2528;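 also: plate controls were vehicle for no effect and no enzyme for full effect; nearly all actives have a fitted effect of over 35% in size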
Target sequence (P54132 whole entry, looked up): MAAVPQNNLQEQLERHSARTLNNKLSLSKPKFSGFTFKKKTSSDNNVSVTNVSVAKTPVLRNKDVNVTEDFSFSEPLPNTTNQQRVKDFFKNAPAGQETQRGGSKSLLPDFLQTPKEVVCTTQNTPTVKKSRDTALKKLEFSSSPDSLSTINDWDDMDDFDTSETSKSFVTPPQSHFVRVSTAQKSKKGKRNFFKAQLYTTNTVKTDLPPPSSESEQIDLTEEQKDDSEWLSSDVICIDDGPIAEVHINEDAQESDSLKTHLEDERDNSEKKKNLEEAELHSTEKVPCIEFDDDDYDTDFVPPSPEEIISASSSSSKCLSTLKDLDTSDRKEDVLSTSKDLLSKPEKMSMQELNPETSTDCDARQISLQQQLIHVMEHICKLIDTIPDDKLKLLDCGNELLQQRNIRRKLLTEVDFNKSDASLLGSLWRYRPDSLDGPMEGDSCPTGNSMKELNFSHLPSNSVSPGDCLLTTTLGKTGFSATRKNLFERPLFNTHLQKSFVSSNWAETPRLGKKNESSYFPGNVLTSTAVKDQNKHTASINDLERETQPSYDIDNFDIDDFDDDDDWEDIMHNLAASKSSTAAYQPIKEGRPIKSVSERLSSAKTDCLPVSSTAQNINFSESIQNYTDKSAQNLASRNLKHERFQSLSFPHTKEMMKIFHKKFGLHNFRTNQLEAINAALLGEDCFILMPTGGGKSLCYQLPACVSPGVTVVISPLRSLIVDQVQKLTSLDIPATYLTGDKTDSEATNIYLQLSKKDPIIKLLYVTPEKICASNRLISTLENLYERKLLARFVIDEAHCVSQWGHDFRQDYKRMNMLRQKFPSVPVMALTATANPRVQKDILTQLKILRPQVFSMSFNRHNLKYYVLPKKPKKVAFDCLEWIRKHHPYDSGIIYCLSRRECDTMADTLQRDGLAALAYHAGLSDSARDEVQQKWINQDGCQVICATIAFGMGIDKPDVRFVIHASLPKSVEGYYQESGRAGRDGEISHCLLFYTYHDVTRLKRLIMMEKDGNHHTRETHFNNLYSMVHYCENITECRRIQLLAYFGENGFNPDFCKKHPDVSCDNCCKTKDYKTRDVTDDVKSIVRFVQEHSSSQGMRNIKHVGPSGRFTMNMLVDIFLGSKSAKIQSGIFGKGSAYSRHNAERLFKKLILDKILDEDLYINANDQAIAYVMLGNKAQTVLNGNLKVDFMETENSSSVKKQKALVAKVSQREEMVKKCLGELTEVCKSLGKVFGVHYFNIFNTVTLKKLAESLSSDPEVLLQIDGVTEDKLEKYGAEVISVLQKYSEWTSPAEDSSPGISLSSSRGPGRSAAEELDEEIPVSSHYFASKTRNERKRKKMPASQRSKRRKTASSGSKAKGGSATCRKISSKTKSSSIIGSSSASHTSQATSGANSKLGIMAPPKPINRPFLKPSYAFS
WRN inhibitor – blocks human WRN helicase | Q14191 | WRN helicase unwinding, fluorescent forked duplex, kinetic | Potency, µM (series often up to 114 µM), for inactives: at the highest dose activity change, negative = inhibition, usual class: inhibitors | 0.46% of 360,000 active | AID 651768; also: % is scaled to controls: 0 for no effect and ±100 for the full control effect; nearly all actives have a fitted effect of over 55% in size
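Enzyme (20 nM final) and test compound sit together 15 min at room temperature before substrate addition. Substrate is a single-forked duplex oligonucleotide (100 nM) labelled with fluorophore and quencher, with 2 mM ATP; helicase unwinding raises red fluorescence, read kinetically.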
RECQ1 inh-1 – inhibitors of human RECQ1 DNA helicase; RECQ1 DNA unwinding, red fluorescence kinetic read; P46063; Potency, µM (highest dose often 57.3 µM), inactives show at the top dose activity, negative = inhibition, actives largely listed as inhibitors; 0.54% of 240,000 active;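 also: plate controls were vehicle for no effect and no enzyme for full effect; nearly all actives have a fitted effect of over 30% in size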
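50 nM RECQ1T1 preincubated 15 min with compound in Tris pH 8.0 buffer with MgCl2, DTT, Tween-20 and 2.5 ug/ml poly(dI-dC); started with 200 nM TAMRA/BHQ-2 forked duplex and 2 mM ATP. Unwinding read as fluorescence (525/598 nm), two reads 2 h apart.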
GCN5L2 inh – blocks human GCN5L2 histone acetyltransferase; AID 504327; 0.21% of 390,000 active; Q92830; GCN5L2 HAT assay, ThioGlo1 CoA-SH fluorescence; Potency, µM (doses to about 58.9 µM), for inactives: at the highest dose activity change, negative = inhibition, actives largely listed as inhibitors; also: % is scaled to controls: 0 for no effect and ±100 for the full control effect
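qHTS, 1536-well. 20nM enzyme, pH 7.5 HEPES/EDTA/Tween-20 buffer; 15 min compound preinc., RT. Start: 75uM H3(1-25), 70uM AcCoA, 50uM ThioGlo1. Read Ex340/Em540 at t=0 (autofluorescence flag) and t=20 min.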
BLM inh-2 – confirmation of inhibitors of human Bloom syndrome helicase BLM | shares compounds with BLM inh-1 | BLM DNA unwinding, fluorescence quenching, biochemical | Potency, µM, without a hit: max response, negative = inhibition, hits mostly inhibitors | 40% of 220 active | AID 2585;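 also: strand separation dequenches TAMRA so unwinding raises red fluorescence; series mostly up to about 69 µM; % is scaled to controls: 0 for no effect and ±100 for the full control effect; nearly all actives have a fitted effect of over 45% in size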
RECQ1 conf – confirmation of human RECQ1 helicase inhibitors; Potency, µM (doses to about 229 µM), for the others: at the highest dose activity change, negative = inhibition, usual class: inhibitors; 28% of 610 active; RECQ1 helicase DNA unwinding, fluorescence; AID 2708; shares compounds with RECQ1 inh-1; also: % is scaled to controls: 0 for no effect and ±100 for the full control effect; nearly all actives have a fitted effect of over 45% in size
RECQ1 ADP FP – displaces ADP in a fluorescence polarization counter-screen for RECQ1 hits; shares compounds with RECQ1 inh-1; ADP fluorescence polarization displacement counterscreen; Potency, µM (titrated, usually from 228 µM), without a hit: at the top dose activity change, negative = inhibition, hits mostly inhibitors; 27% of 530 active; AID 2711; also: % is scaled to controls: 0 for no effect and ±100 for the full control effect; nearly all actives have a fitted effect of over 45% in size
RECQ1 inh-2 – blocks human RECQ1 DNA unwinding; shares compounds with RECQ1 inh-1; Potency, µM (doses to about 119 µM), for inactives: top-dose activity, negative = inhibition, hits mostly inhibitors; 15% of 1,100 active; AID 504841; recombinant RECQ1 DNA unwinding, red fluorescence; also: % is scaled to controls: 0 for no effect and ±100 for the full control effect; nearly all actives have a fitted effect of over 50% in size
* = called active by the depositor; i = inactive; u = inconclusive; x = not tested or not shown; [ ] = remark or other dose. Unless noted, calls follow the shape of the dose curve; as a rule, active = well fitted curve in the direction sought with a large enough effect; inconclusive = small, poorly fitted or top-dose-only effect, or another doubt; inactive = no such curve, though single readings can be large; an effect the other way counts as inactive or inconclusive. Potency is read from the fitted curve at half-maximal effect.

SMILES	APE1 inh	ERG Ets-DNA blk	BLM inh-1	WRN inhibitor	RECQ1 inh-1	GCN5L2 inh	BLM inh-2	others
N#C/C(=C\c1ccc(N2CCOCC2)o1)c1nc2ccccc2[nH]1	u	u	22.4µM*	50.1µM*	31.6µM*	-28.7%	u	RECQ1 inh-2=u
Oc1ccc(Nc2nc(NCC3CCCO3)c3ccccc3n2)cc1 (centres undefined)	-7.3%	0.2%	15.8µM*	35.5µM*	14.1µM*	1.1%	14.5µM*	RECQ1 conf=25.1µM*;RECQ1 ADP FP=u;RECQ1 inh-2=39.8µM*
C=C(NC(=O)C(=C)NC(=O)c1csc(C2=N[C@@H]3c4csc(n4)[C@H]4NC(=O)c5csc(n5)[C@H]([C@](C)(O)[C@@H](C)O)NC(=O)[C@H]5CSC(=N5)C(=CC)NC(=O)C([C@@H](C)O)NC(=O)c5csc(n5)[C@]3(CC2)NC(=O)[C@H](C)NC(=O)C(=C)NC(=O)[C@H](C)NC(=O)C([C@@H](C)CC)NC2C=Cc3c([C@H](C)O)cc(nc3C2O)C(=O)O[C@@H]4C)n1)C(N)=O (some centres undefined)	5.1%[21 µM]	x	x	x	x	x	x
O=C1OC(Nc2cc(Br)cc3cccnc23)c2ccccc21 (centres undefined)	0.5%	-1.7%	22.4µM*	3.5%	i	-0.8%	-4.5%
CC(C)Cn1c(N)c(C(=O)NCC2CCCO2)c2nc3ccccc3nc21 (centres undefined)	-6.7%	-0.2%	8.91µM*	-15.2%	13.5%	-14.6%	-10.5%
OC[C@@H](O)C(O)[C@H](O)CO	-4.4%	x	x	x	x	x	x
Cc1ccc(CSc2nc3cccnc3n2Cc2ccc(C(=O)NCCc3cccs3)cc2)cc1	x	0.0%	-1.1%	x	x	-17.9%	x
CCc1nnc(NS(=O)(=O)c2ccc(NC(=S)NC(=O)/C=C/c3ccccc3)cc2)s1	u	0.6%	-9.3%	u	u	-2.8%	x	RECQ1 inh-2=u
O=C(COC(=O)CCC(=O)c1ccc(Cl)cc1)NCc1ccco1	u	-6.2%	2.3%	u	u	-23.8%	x	RECQ1 inh-2=u
O=C(N/N=C/c1ccc(F)cc1)c1cc(-c2ccco2)nc2ccccc12	4.47µM*	-4.9%	8.91µM*	39.8µM*	10µM*	u	18.2µM*	RECQ1 conf=39.8µM*;RECQ1 ADP FP=u
O=C(OCC(=O)N1CCN(C(=O)c2ccco2)CC1)c1cc(-c2ccco2)nc2ccccc12	15.8µM*	-2.0%	8.91µM*	50.1µM*	12.6µM*	u	u
CC(C)(O)C#Cc1ccc(CN2CCCC(CO)(Cc3cccc(Cl)c3)C2)cc1 (centres undefined)	-2.5%	-1.0%	-7.3%	-1.7%	u	0.0%	x	RECQ1 inh-2=-26.2%
O=C(Cc1nnc(NC(=O)c2ccccc2)s1)N/N=C/c1ccc(O)cc1	-33.6%	2.9%	-18.2%	-5.9%	x	-9.3%	x
O=C(Cc1cccs1)Nc1ccc(S(=O)(=O)N2CCCC2)cc1	-1.6%	-2.1%	17.8µM*	u	26.0%	0.7%	u
C=C(c1ccc(C(=O)O)cc1)c1cc2c(cc1C)C(C)(C)CCC2(C)C	x	x	u	x	x	6.31µM*	68µM*	RECQ1 conf=u
Nc1c(C(=O)NCC2CCCO2)sc2nc3c(c(-c4ccco4)c12)CC/C3=C\c1ccco1 (centres undefined)	2µM*	-8.0%	5.01µM*	2.82µM*	2.51µM*	u	u
CCN(c1ccc(OC)cc1)S(=O)(=O)c1ccc2c(c1)CCN2C(=O)CCC(=O)O	-0.7%	5.4%	0.5%	-7.9%	-10.3%	1.6%	x	RECQ1 conf=8.7%;RECQ1 ADP FP=-12.4%
COc1cccc(C(=O)OCC(=O)NC23CC4CC(CC(C4)C2)C3)c1	10.5%	-10.6%	x	-4.6%	x	-2.0%	x
c1cnc2ccc3c(c2c1)COCO3	x	0.3%	x	0.4%	x	x	x
O=C1C(N2CCOCC2)=C(n2nnc3ccccc32)C(=O)c2ccccc21	-2.0%	13.0%	35.5µM*	-0.5%	-19.1%	-3.3%	u
Cc1cnc(CNc2nc(-c3ccc(N(C)C)cc3)nc3ccccc23)cn1	-4.1%	x	28.2µM*	x	u	-11.9%	20.4µM*	RECQ1 inh-2=u
COc1cccc([C@@H]2Oc3ccc(OC)cc3C[C@H]2OC(=O)N[C@H](C)C2CCCCC2)c1	3.1%	x	2.1%	x	-2.9%	x	x
CCc1ccc(N2C(=O)CS(=O)(=O)C23C(=O)N(Cc2ccccc2)c2ccccc23)cc1 (centres undefined)	x	-1.2%	-4.6%	x	x	2.1%	x
C=C1CC[C@@H]2[C@](C)(CC[C@@H](O)[C@]2(C)CO)[C@@H]1C/C=C1/C(=O)OC[C@H]1O	x	x	x	x	x	x	5.5%
O=C(CSc1nc2scc(-c3ccco3)c2c(=O)n1-c1ccccc1)NCC1CCCO1 (centres undefined)	u	-3.4%	14.1µM*	-23.2%	u	u	u	RECQ1 inh-2=u
SMILES	APE1 inh	ERG Ets-DNA blk	BLM inh-1	WRN inhibitor	RECQ1 inh-1	GCN5L2 inh	BLM inh-2	others
O=C(COC(=O)C1(c2ccc(F)cc2)CCCC1)NCc1ccco1	-10.3%	1.5%	22.4µM*	-17.6%	u	u	-10.8%
O=C(N/C=C/c1ccco1)NCc1ccccc1	u	-6.3%	-9.5%	u	u	u	x	RECQ1 inh-2=-27.0%
CCc1cc(C(=O)N2CCN(C(=O)c3ccccc3)CC2)sc1C	27.1%	13.0%	x	-4.4%	x	-0.3%	x
Clc1ccccc1CNc1ncnc2c1nc1n2CCCC1	x	-1.0%	-0.1%	x	x	-4.1%	x
Cc1ccccc1NC1=C/C(=N\S(=O)(=O)c2ccc(C(=O)O)cc2)c2ccccc2C1=O	-7.9%	-16.8%	7.08µM*	-34.3%[57.1 µM]	x	-2.4%	11.5µM*
O=C1CC(Nc2ccc(N3CCOCC3)cc2)C(=O)N1c1cccc(C(F)(F)F)c1 (centres undefined)	-3.8%	4.5%	1.6%	2.6%	u	-3.9%	x	RECQ1 inh-2=-7.7%
